# PubChem BioAssay
# Calls of active or inactive are those of the source. Unless noted, how the calls were made is not given here.
# Experiments:
# [1] = resazurin metabolic signal in HepG2 cells – cell-based, resazurin fluorescence, 24 h, PK04 Diversity Set, profiling panel (AID 1172); conditions: HepG2 viability, higher = more signal; further: test concentration not given here
# [2] = budding yeast growth changes without added modifier – OD600, strain BY4716, 24 h, basal condition, primary screen (AID 1173); conditions: S. cerevisiae BY4716 growth, OD600, 24 h; higher = more signal, called active from +8 up or from −8 down
# [3] = viability profiling in MM1S myeloma cells – cell-based, resazurin fluorescence, basal, 24 h, PK04 Diversity Set, profiling panel (AID 1174); conditions: higher = more signal, called active from +8 up or from −8 down;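 further: MM1S multiple myeloma cell line; test concentration not given here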
# [4] = target: Dihydroorotate dehydrogenase (quinone), mitochondrial (Plasmodium falciparum (isolate 3D7)) (UniProt Q08210); assay: inhibition of P. falciparum DHODH – biochemical, C-terminal His tag, absorbance 600 nm, primary screen (AID 1175); conditions: PfDHODH enzyme, DCIP absorbance 600 nm; higher = more signal, called active from +8 up or from −8 down;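 further: recombinant parasite enzyme with a five histidine tag at its C terminus; test concentration not given here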
# Chain of Dihydroorotate dehydrogenase (quinone), mitochondrial (Plasmodium falciparum (isolate 3D7)) (Q08210 whole entry, looked up): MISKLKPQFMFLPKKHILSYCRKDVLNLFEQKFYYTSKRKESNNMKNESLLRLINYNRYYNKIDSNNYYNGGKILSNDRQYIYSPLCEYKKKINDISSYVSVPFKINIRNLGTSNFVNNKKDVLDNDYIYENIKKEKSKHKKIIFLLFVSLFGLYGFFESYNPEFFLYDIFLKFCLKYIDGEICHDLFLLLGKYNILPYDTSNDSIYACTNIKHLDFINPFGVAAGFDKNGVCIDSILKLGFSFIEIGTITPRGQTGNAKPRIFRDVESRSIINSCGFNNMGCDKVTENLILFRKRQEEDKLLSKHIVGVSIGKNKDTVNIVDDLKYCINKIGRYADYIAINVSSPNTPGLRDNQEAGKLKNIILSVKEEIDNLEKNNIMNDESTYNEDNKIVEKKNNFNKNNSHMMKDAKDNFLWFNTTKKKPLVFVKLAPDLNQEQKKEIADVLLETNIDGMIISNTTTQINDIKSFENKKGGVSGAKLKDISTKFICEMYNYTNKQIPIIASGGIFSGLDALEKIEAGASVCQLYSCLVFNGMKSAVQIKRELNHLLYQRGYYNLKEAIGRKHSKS
# [5] = inhibition of PAO1 biofilm formation – strain PAO1, LB-PBS medium, absorbance 600 nm, primary screen (AID 1176); further: test concentration not given here; conditions: P. aeruginosa PAO1 growth/biofilm, A600, 12 h; higher = more signal
# [6] = growth modulation of vineyard yeast isolate – strain RM11-1a, OD600, basal, 24 h, primary screen (AID 1177);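 further: cultures grown under basal conditions with no added stressor; test concentration not given here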; conditions: S. cerevisiae RM11-1a growth, OD600, 24 h; higher = more signal, called active from +8 up or from −8 down
# [7] = growth of efflux-deficient E. coli DRC39 – strain DRC39, OD650, 24 h, E. coli filamentation inducers, primary screen (AID 1178);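 further: growth measured as culture turbidity by optical density at 650 nm; test concentration not given here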; conditions: E. coli DRC39 acrAB, higher = more signal, called active from +8 up or from −8 down
# [8] = growth of efflux-deficient E. coli DRC39 – strain DRC39, OD650, 48 h, E. coli filamentation inducers, primary screen (AID 1179);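 further: screen aims at cell division blockers that make cells filament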; conditions: E. coli DRC39 delta-acrAB growth, higher = more signal, called active from +8 up or from −8 down
# [9] = viability profiling in RPMI8226 myeloma cells – cell-based, resazurin fluorescence, basal, 24 h, PK04 Diversity Set, profiling panel (AID 1180); conditions: higher = more signal;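 further: RPMI8826 multiple myeloma cell line at 5000 cells per well; test concentration not given here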
# [10] = target: E3 ubiquitin-protein ligase XIAP (Homo sapiens) (UniProt P98170); assay: small molecules binding XIAP protein – biophysical, small-molecule microarray, fluorescence 635 nm, primary screen (AID 1181); conditions: higher = more signal;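 further: score merges 667 nm emission and signal to noise over triplicate slides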
# Chain of E3 ubiquitin-protein ligase XIAP (Homo sapiens) (P98170 whole entry, looked up): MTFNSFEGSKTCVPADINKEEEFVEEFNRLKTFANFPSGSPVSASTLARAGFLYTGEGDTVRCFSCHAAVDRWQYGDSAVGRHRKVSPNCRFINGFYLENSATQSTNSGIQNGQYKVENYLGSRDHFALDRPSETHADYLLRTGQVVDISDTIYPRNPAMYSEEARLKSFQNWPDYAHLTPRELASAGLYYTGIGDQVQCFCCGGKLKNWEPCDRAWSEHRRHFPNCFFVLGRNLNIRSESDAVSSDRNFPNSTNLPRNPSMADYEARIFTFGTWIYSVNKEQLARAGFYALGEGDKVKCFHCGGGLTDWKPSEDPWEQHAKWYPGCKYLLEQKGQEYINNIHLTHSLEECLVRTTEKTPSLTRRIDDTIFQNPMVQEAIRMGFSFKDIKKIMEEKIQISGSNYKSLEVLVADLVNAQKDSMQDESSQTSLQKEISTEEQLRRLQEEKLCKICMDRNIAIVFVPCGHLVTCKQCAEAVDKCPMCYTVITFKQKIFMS
Compound,z-score [1],z-score [2],z-score [3],composite z-score [4],z-score [5],z-score [6],z-score [7],z-score [8],z-score [9],composite z-score [10]
CCOC(=O)[C@H](Cc1ccccc1)NC(=O)CCC1CC(OC(=O)NCCc2ccc(F)cc2)CC2(CCCC(COC(=O)NCCCN3CCCC3=O)O2)O1 (stereo not given in full),-0.0038,-0.196 (inactive),0.374 (inactive),-1.73 (inactive),0.781 (inactive),-1.25 (inactive),-0.198 (inactive),-0.926 (inactive),0.898,-0.0622
C=CC[C@@H]1C=C[C@H](ON=C(C)CCC(=O)OC[C@H]2O[C@H](C#Cc3ccccc3)C=C[C@@H]2Oc2ccc(C)cc2)[C@@H](CO)O1,-0.0055,1.09 (inactive),0.212 (inactive),0.103 (inactive),-0.242 (inactive),1.23 (inactive),0.911 (inactive),-1.55 (inactive),-0.177,0.132
CCOC(=O)[C@H](CC(C)C)NC(=O)CCC1CC(OC(=O)NCCc2ccc(F)cc2)CC2(CCCC(COC(=O)NCCC(C)C)O2)O1 (stereo not given in full),-0.566,1.2 (inactive),0.214 (inactive),0.322 (inactive),0.532 (inactive),0.821 (inactive),0.334 (inactive),-0.139 (inactive),0.398,0.0938
CC(CCN1CCCc2nc(C)c(C)cc21)=NO[C@@H](C)c1cc(-c2c(C)cc(C)cc2C)no1,-0.616,-1.54 (inactive),-0.012 (inactive),-0.837 (inactive),0.0525 (inactive),0.39 (inactive),0.898 (inactive),-0.158 (inactive),0.378,0.194
CO[C@H]1COC(=O)CC=C[C@@H](C)[C@H](NS(=O)(=O)c2ccc(C)cc2)COC(=O)CCC[C@@H]1C,0.703,-0.99 (inactive),1.01 (inactive),-0.242 (inactive),-0.361 (inactive),-0.5 (inactive),0.0468 (inactive),0.0191 (inactive),0.545,0.0797
CCOC(=O)NN=C1C[C@@H](O)[C@@H](O)[C@@H]2[C@@H]3C(=O)N(c4cccc(Oc5ccccc5)c4)C(=O)[C@@H]3CC[C@H]12,0.287,-0.946 (inactive),-1.12 (inactive),-1.59 (inactive),1.05 (inactive),-1.39 (inactive),0.0624 (inactive),-0.642 (inactive),0.529,-0.106
COC(=O)[C@H](C)NC(=O)CCC1CC(OC(=O)NCc2ccc3c(c2)OCO3)CC2(CCCC(COC(=O)NCCc3ccccc3OC)O2)O1 (stereo not given in full),-0.134,-0.148 (inactive),-0.344 (inactive),-1.07 (inactive),0.238 (inactive),0.0525 (inactive),0.775 (inactive),0.451 (inactive),-0.229,-0.252
CCOC(=O)[C@H](Cc1ccccc1)NC(=O)OC1CC(CCC2CC(CC)=NO2)OC2(CCCC(COC(=O)NCCC(C)C)O2)C1 (stereo not given in full),0.239,0.633 (inactive),0.264 (inactive),-0.133 (inactive),0.226 (inactive),0.136 (inactive),0.347 (inactive),0.205 (inactive),0.65,-0.22
COC(=O)[C@@H]1CC[C@@H](C)[C@H](c2ccc(Br)cc2)N1,0.0869,-0.176 (inactive),-0.0484 (inactive),-0.275 (inactive),0.766 (inactive),-0.0446 (inactive),-0.234 (inactive),-0.0612 (inactive),0.429,0.0548
CC(=O)Nc1ccc([C@@H]2N[C@H](C(=O)O)CC[C@H]2C)cc1,0.219,-0.236 (inactive),-0.106 (inactive),0.0947 (inactive),0.557 (inactive),0.237 (inactive),0.909 (inactive),0.781 (inactive),-0.625,-0.0445
COc1ccc(O[C@@H]2[C@H](O)CO[C@H]2C=Cc2ccccc2)cc1,-1.03,-4.4 (inactive),-0.0321 (inactive),-1.24 (inactive),0.83 (inactive),-1.85 (inactive),0.988 (inactive),-0.741 (inactive),-0.473,-0.113
CC(C)(C)N1C(=O)[C@H]2[C@H]3[C@H](O)[C@H](O)CC(=O)[C@H]3CC[C@H]2C1=O,-0.915,-0.573 (inactive),0.319 (inactive),0.236 (inactive),-0.908 (inactive),0.143 (inactive),-0.403 (inactive),-0.738 (inactive),-0.383,-0.0378
